# Measurements from PubChem BioAssay.
# Calls of active or inactive are those of the source.
# How the values were obtained:
# [1] = anti-His antibody binders, primary screen, artefact control for SMM control protein annotation, biochemical, small-molecule microarray, 635 nm fluorescence (AID 1128); details: anti-His Alexa647 antibody binding, higher = more signal;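 also: score merges feature fluorescence with signal-to-noise for each printed compound spot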
# [2] = system: Human papillomavirus type 1a E7 protein (residues 1-88); assay: HPV1a E7 small-molecule binders, primary screen, biochemical, small-molecule microarray, residues 1-88, 635 nm (AID 1129); details: small-molecule microarray binding, fluorescence 635 nm; higher = more signal
# [3] = target: Focal adhesion kinase 1 (Homo sapiens) (UniProt Q05397); assay: small-molecule microarray binders of FAK, primary screen, biochemical, 635/667 nm fluorescence, BSA, DTT (AID 1130); details: PTK2 binding, 635 nm fluorescence, higher = more signal;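 also: composite of spot emission at 667 nm and signal to noise over triplicate slides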
# Focal adhesion kinase 1 (Homo sapiens), sequence (Q05397 whole entry, looked up): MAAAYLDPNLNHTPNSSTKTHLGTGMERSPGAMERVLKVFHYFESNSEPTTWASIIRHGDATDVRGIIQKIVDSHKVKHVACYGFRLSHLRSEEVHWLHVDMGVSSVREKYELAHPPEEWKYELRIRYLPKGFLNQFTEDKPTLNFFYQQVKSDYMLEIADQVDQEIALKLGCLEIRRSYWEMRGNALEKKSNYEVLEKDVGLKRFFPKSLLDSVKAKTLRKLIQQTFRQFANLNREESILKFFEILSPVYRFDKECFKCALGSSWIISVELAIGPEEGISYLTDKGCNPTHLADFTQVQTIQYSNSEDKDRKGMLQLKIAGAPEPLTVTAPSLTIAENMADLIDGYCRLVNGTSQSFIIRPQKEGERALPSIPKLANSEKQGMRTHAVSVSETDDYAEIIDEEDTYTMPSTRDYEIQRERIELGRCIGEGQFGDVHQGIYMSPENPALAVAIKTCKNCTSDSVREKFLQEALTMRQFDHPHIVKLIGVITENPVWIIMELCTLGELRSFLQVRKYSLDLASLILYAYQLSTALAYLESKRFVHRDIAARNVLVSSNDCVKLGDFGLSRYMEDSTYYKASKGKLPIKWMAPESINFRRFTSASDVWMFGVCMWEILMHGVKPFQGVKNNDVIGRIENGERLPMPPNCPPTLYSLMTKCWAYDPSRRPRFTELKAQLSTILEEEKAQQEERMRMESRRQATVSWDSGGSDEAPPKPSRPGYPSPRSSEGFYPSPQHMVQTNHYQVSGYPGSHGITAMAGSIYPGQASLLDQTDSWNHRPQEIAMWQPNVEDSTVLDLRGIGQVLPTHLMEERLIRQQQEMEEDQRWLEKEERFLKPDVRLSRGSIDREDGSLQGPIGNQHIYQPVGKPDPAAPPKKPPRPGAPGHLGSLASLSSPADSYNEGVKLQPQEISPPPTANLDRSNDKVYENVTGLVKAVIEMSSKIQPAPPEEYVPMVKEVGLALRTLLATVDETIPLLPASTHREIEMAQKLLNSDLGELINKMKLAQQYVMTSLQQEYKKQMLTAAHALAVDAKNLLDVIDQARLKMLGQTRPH
# [4] = system: Fibrinogen (Alexa647-labelled); assay: fibrinogen binders on compound microarrays, profiling panel, artefact control for SMM control-protein annotation, biochemical, small-molecule microarray, 635/667 nm fluorescence (AID 1131); details: fibrinogen-A647 binding fluorescence, higher = more signal;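 also: z-score merges 667 nm fluorescence with per-spot signal-to-noise over triplicate slides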
# [5] = target: Follistatin (Homo sapiens) (UniProt P19883); assay: follistatin binders on small-molecule microarrays, primary screen, biochemical, small-molecule microarray, 635/667 nm fluorescence (AID 1132); details: FST binding, 635 nm fluorescence, higher = more signal
# Follistatin (Homo sapiens), sequence (P19883 whole entry, looked up): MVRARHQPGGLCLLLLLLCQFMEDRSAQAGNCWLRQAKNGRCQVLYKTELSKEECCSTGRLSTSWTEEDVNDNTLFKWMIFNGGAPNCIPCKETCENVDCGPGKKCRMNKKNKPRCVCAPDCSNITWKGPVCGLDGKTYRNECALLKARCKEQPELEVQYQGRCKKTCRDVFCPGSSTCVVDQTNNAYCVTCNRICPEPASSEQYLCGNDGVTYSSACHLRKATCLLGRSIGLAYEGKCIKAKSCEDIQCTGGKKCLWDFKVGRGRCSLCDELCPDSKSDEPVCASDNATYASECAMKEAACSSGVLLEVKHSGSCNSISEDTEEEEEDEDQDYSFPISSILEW
# [6] = target: Fibroblast growth factor 2 (Homo sapiens) (UniProt P09038); assay: FGF2 binders on small-molecule microarrays, primary screen, biochemical, small-molecule microarray, 635/667 nm fluorescence (AID 1133); details: small-molecule microarray binding, FGF2, fluorescence 635/667; higher = more signal
# Fibroblast growth factor 2 (Homo sapiens), sequence (P09038 whole entry, looked up): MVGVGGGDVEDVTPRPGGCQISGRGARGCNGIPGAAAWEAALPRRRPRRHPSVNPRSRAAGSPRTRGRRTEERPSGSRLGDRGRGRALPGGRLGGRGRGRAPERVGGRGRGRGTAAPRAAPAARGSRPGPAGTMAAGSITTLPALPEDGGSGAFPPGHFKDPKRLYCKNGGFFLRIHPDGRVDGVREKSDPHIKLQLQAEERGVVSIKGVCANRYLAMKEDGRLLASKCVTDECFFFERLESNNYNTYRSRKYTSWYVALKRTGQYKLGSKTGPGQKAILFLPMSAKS
# [7] = mitochondrial membrane potential change in A549 cells, profiling panel, cell-based, JC-1 fluorescence, basal, 24 h, 100 nL (AID 1138); details: higher = more signal;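 also: A549 lung adenocarcinoma cells under basal conditions with no added stimulus; test concentration not given here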
# [8] = system: Lefty1; assay: Lefty1 binders on small-molecule microarrays, primary screen, biochemical, small-molecule microarray, 635/667 nm fluorescence (AID 1139); details: small-molecule microarray binding, fluorescence 635/667; higher = more signal
# [9] = system: wheat germ agglutinin (Triticum aestivum), Alexa647-labelled; assay: wheat germ agglutinin binders on compound microarrays, profiling panel, artefact control for SMM control-protein annotation, biochemical, small-molecule microarray, 635/667 nm fluorescence (AID 1140); details: WGA-A647 binding, 635 nm fluorescence, higher = more signal;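 also: score merges 667 nm feature emission with signal to noise over triplicate slides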
# [10] = target: Luciferin 4-monooxygenase (Photinus pyralis) (UniProt P08659); assay: firefly luciferase enzyme inhibitors, primary screen, biochemical, luminescence, purified enzyme, 2006 set (AID 1141); details: SteadyGlo luminescence, 30 min, higher = more signal, called active from +8 up or from −8 down;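 also: cell-free assay with purified firefly luciferase at 100 ng per well in PBS; test concentration not given here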
# Luciferin 4-monooxygenase (Photinus pyralis), sequence (P08659 whole entry, looked up): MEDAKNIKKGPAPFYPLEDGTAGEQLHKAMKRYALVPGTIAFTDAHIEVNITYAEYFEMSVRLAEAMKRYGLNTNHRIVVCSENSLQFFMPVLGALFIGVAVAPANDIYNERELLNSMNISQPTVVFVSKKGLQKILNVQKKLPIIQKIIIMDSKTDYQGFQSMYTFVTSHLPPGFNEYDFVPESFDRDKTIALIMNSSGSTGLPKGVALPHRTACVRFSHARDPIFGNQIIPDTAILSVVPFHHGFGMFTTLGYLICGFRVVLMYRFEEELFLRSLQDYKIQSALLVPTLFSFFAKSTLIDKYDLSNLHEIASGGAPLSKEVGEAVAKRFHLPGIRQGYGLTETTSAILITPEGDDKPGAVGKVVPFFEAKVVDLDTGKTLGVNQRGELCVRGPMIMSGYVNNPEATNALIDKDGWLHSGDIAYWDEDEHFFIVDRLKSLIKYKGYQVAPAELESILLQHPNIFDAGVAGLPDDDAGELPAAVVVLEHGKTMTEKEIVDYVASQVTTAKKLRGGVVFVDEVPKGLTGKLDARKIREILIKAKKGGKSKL
Compound,composite z-score [1],composite z-score [2],composite z-score [3],composite z-score [4],composite z-score [5],composite z-score [6],z-score [7],composite z-score [8],composite z-score [9],z-score [10]
C=C(COC)/C(=C/C[C@H](OC(C)=O)c1ccccc1OCCO)c1cc(C(=O)OC)ccc1OC,0.101,0.639,0.473,0.328,1.18,0.54,0.45,0.726,-0.0912,-0.419 (inactive)
CN(C)CCCNC(=O)[C@@]1(C)c2ccccc2C(=O)N(Cc2ccc(OC(F)(F)F)cc2)[C@H]1c1ccc(CO)cc1,0.117,0.365,0.37,0.294,0.948,0.389,-0.664,-0.425,0.668,0.14 (inactive)
NCCCCCCNC(=O)[C@@H]1C[C@@H]2C(=O)N3CCC[C@H]3C(=O)N2[C@@H]1c1cccc(OCCO)c1,2.14,0.894,0.0676,0.882,0.832,1.16,-0.383,1.24,0.938,-0.268 (inactive)
O=C(NCCN1CCOCC1)[C@@H]1c2ccccc2C(=O)N(Cc2ccccc2C(F)(F)F)[C@H]1c1ccc(CO)cc1,-1.48,0.0783,-0.331,-0.676,-0.2,-0.0425,2.63,-1.24,0.708,-0.676 (inactive)
CCCCCC1=C2CNC(Cc3ccccc3)(C(=O)OC)C=C2C(C)C1=O (stereo not given),1.01,0.515,0.563,0.837,-0.216,-0.871,1.04,-0.849,0.0953,0.423 (inactive)
Cc1ccc(N2C(=O)c3ccccc3[C@](C)(C(=O)NCCCN(C)C)[C@@H]2c2ccc(CO)cc2)nc1,-0.479,-0.254,0.304,-0.18,0.351,-1.21,0.361,-0.28,-0.0926,-0.156 (inactive)
CC(C)NC(=O)[C@@H]1c2ccccc2C(=O)N(Cc2ccccc2C(F)(F)F)[C@H]1c1ccc(CO)cc1,-0.403,-0.358,-0.156,-0.55,0.471,0.232,-0.18,-1.5,0.145,0.681 (inactive)
C=CC[C@@]1(C(=O)OC)N=C(c2ccc(OCCCO)cc2)O[C@@H]1c1ccccc1N=[N+]=[N-],2.37,1.24,0.568,0.159,1.41,1.66,0.311,0.53,0.874,-6.39 (inactive)
CCOc1cc(C(O)C2C=CC3C(=O)N(c4ccccc4)C(=O)C3N2Nc2ccccc2F)ccc1O (stereo not given),0.532,0.316,-0.0063,-0.428,0.106,-0.107,-0.638,-0.541,0.886,-1.38 (inactive)
Cc1ccc(S[C@]2(C(=O)NC(C)C)CC(=O)N(C3CCCCC3)[C@@H]2c2ccc(CO)cc2I)cc1,0.362,1.11,0.414,0.703,1.21,0.396,1.04,0.964,0.0189,0.571 (inactive)
COC(=O)[C@H](Cc1ccccc1)N1CC2=CCCC=C[C@@H]2[C@H]1[C@H](O)Cc1ccccc1,-0.305,0.431,-0.384,0.515,0.87,0.122,0.18,0.273,0.261,-0.62 (inactive)
CCOC(=O)C[C@H]1[C@H](OC(=O)Cc2ccc3c(c2)OCO3)[C@@H](NC(=O)c2ccc3ccccc3n2)c2cc(OCCCO)ccc2N1C(=O)Cc1ccc(OC)cc1,0.337,0.672,-0.307,0.557,0.72,0.394,1.26,0.577,0.391,-0.628 (inactive)
O=C1C[C@@](C(=O)O)(c2ccc([N+](=O)[O-])cc2)[C@@H](c2ccc(CO)cc2)N1C1CCCCC1,1.82,1.23,0.54,0.953,1.01,0.26,0.57,0.312,0.92,-1.81 (inactive)
C=C(CCCC)/C(=C/C[C@H](OC(=O)c1ccncc1)c1cccc(OCCO)c1)c1cnc2ccccc2c1,0.13,1.1,0.469,0.957,1.11,0.688,2.01,1.07,0.851,-0.78 (inactive)
CC1CC/C=C\[C@H]2OC34C=CCN(C(C)(C)C)C(=O)[C@H]3N(CCCO)C(=O)[C@@H]4C2C(=O)O1 (stereo not given in full),0.441,-0.137,-0.441,-0.735,-0.404,-0.685,0.0255,-0.842,-0.723,0.477 (inactive)
[N-]=[N+]=Nc1ccccc1[C@@H]1OC(c2ccc(OCCCO)cc2)=N[C@]1(Cc1ccccc1)C(=O)NCCN1CCOCC1,0.598,1.28,0.15,0.993,0.675,-0.155,-0.225,0.278,0.399,-5.81 (inactive)
COCCCNC(=O)[C@@]1(Sc2ccc(C)cc2)CC(=O)N(Cc2ccccc2C(F)(F)F)[C@@H]1c1ccc(CO)cc1I,-1.39,-2.04,-0.905,-1.75,-1.59,-1.5,-0.288,-1.78,-1.47,0.166 (inactive)
COC(=O)c1cccc([C@H]2OC(=CC(=O)OC(C)C)C[C@@H](c3cccc(C(=O)OC)c3)O2)c1,1.51,1.24,1.09,1,1.11,0.748,-0.562,0.679,0.961,-1.74 (inactive)
C=C(C)[C@@H]1CC=C(C(O)C2C=CC3C(=O)N(C)C(=O)C3N2Nc2ccc([N+](=O)[O-])cc2[N+](=O)[O-])CC1 (stereo not given in full),0.607,1.27,0.512,1,1.24,-0.0675,1.88,0.424,0.799,0.511 (inactive)
CN(C)c1ccc(C(O)C2C=CC3C(=O)N(Cc4ccccc4)C(=O)C3N2n2cnnc2)cc1 (stereo not given),0.108,0.115,-0.535,0.32,0.225,0.239,-0.269,-0.231,0.0743,-1.66 (inactive)
CCC(CC)C(O)C1C=CC2C(=O)N(c3ccccc3)C(=O)C2N1Nc1ccccc1F (stereo not given),1.62,1.16,0.869,0.94,0.337,-0.557,-0.231,0.128,0.416,0.211 (inactive)
CC(C)C[C@@H]1NC(=O)[C@@H]2C[C@H](C(=O)NCCCCCCNC(=O)CS)[C@H](c3cccc(OCCO)c3)N2C1=O,1.74,1.26,0.114,0.892,1.42,1.71,-0.0497,1.44,0.875,-0.986 (inactive)
O=C1C2C=CC(C(O)c3c(F)cccc3Cl)N(Nc3ccc([N+](=O)[O-])cc3)C2C(=O)N1c1ccccc1 (stereo not given),1.62,1.22,0.682,0.931,1.36,0.589,-0.514,0.948,0.844,1.67 (inactive)
CN(C)CCCC[C@@H]1NC(=O)[C@@H]2C[C@H](C(=O)NCCCCCN)[C@H](c3cccc(OCCO)c3)N2C1=O,2.76,1.05,-0.155,0.851,1.08,1.25,2.13,0.908,0.632,-1.6 (inactive)
CC(C)NC(=O)[C@@]1(C)c2ccccc2C(=O)N(Cc2ccccc2)[C@H]1c1ccc(CO)cc1,2.31,0.244,-0.226,-0.722,-0.4,-0.719,0.648,-0.189,0.948,-1.09 (inactive)
C=CCOC(=O)[C@H]1[C@@H]2C(=O)O[C@@H](c3ccccc3)[C@@H](c3ccccc3)N2[C@@H](c2ccc(OCCOC(=O)[C@@H]3C[C@@H]4C(=O)N[C@@H](CCCCNC(C)=O)C(=O)N4[C@@H]3c3cccc(OCCO)c3)cc2)[C@]12C(=O)Nc1ccccc12,2.81,1.19,0.838,0.276,1.25,1.53,-0.0996,0.581,-0.185,-0.878 (inactive)
O=C1O[C@@H](c2ccccc2)[C@@H](c2ccccc2)N2[C@@H](c3ccc(OCCO)cc3)[C@]3(C(=O)Nc4ccc(C#CC5(O)CCCCCC5)cc43)[C@@H](C(=O)O)[C@H]12,2.8,1.18,1.24,0.832,0.776,0.155,0.741,0.68,0.601,-2.86 (inactive)
CCCCC(O)C1C=CC2C(=O)N(c3ccccc3)C(=O)C2N1Nc1ccc(C#N)cc1 (stereo not given),0.584,1.13,0.764,0.981,0.0191,0.0696,0.0808,-0.295,0.819,-1.45 (inactive)
